NS1 inh: blocks influenza NS1 protein function; hit rate 0.4% among 270,000; Potency, µM (top dose mostly 46.1 µM), for inactives: at the highest dose activity, positive = more growth; AID 2326; calls by dose curve; also: actives are rising curves; nearly all actives have a fitted effect of over 50% in size
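In this qHTS, NS1 from influenza A is expressed in budding yeast, where it slows growth. Cells are switched from glucose to 2% galactose medium (pH 6.0, -URA), treated with compound, and growth recovery is read at OD600.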
TbPYK inhibitor: T. brucei pyruvate kinase inhibition | Potency, µM (titrated, usually from 76.8 µM), for inactives: top-dose activity, negative = inhibition, hits mostly inhibitors | hit rate 0.12% among 410,000 | Q57TT1 | TbPYK enzyme, Kinase-Glo Plus ATP luminescence, 45 min; also: % is scaled to controls: 0 for no effect and ±100 for the full control effect; nearly all actives have a fitted effect of over 50% in size
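Assay buffer: 50 mM TEA pH 7.2, 100 mM KCl, 10 mM MgCl2, 0.05% BSA, 0.01% Tween-20. Pyruvate kinase from T. brucei plus substrate met compound, then ADP (130 uM final). Luminescence was read post 45 min RT.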
RE007 growth inh: less growth of the S. pombe RE007 Vpr strain | S. pombe RE007 Vpr strain, BacTiter-Glo ATP luminescence, 24 h | Potency, µM (top dose mostly 92.2 µM), for inactives: top-dose activity change, negative = less growth, most hits filed as inhibitors | hit rate 0.21% among 360,000 | AID 651644; active = well fitted falling curve with a large enough effect; inconclusive = small, poorly fitted or top-dose-only effect; inactive = no such curve, though single readings can be large or run the other way; also: % is scaled to controls: 0 for no effect and ±100 for the full control effect; nearly all actives have a fitted effect of over 50% in size
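Fission yeast RE007 carrying one integrated HIV-1 vpr copy, seeded at OD 0.01 in PMG+AL medium with 23 nL pinned compound. Grown 24 h at 30 degrees; viability read by BacTiter-Glo luminescence after 5 min.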
LmPK inh: LmPK (Leishmania mexicana) enzyme inhibition | purified LmPK, Kinase-Glo ATP luminescence, 1 h | hit rate 0.37% among 290,000 | Potency, µM (doses to about 57.5 µM), for inactives: top-dose activity change, negative = inhibition, hits mostly inhibitors | AID 1721; also: % is scaled to controls: 0 for no effect and ±100 for the full control effect
Target sequence (Q27686 whole entry, looked up): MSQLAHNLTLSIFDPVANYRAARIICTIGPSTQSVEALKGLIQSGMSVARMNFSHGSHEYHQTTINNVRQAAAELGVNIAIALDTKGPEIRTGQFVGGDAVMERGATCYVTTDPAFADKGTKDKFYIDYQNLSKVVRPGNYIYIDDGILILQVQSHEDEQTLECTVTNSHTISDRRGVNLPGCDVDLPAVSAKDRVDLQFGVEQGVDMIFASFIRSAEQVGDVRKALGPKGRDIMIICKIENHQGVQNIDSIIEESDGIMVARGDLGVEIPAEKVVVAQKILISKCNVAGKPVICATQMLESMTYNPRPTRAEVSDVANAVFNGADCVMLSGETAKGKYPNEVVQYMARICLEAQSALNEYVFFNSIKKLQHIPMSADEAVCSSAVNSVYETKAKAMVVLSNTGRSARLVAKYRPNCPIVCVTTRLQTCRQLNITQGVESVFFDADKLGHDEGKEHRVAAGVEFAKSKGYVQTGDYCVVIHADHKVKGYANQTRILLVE
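Pyruvate kinase activity monitored as ATP production (luciferase luminescence). Conditions: 0.1 nM enzyme, 0.5 mM PEP, 0.1 mM ADP, 1 h, RT; normalized against uninhibited and no-enzyme wells.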
Sm TGR block: blocks Schistosoma mansoni thioredoxin glutathione reductase. Q962Y6. purified TGR, DTNB reduction, TNB absorbance 405 nm. Potency, µM (series often up to 114 µM), without a hit: top-dose activity change, negative = inhibition, most hits filed as inhibitors. hit rate 3% among 360,000. AID 485364; also: % is scaled to controls: 0 for no effect and ±100 for the full control effect; nearly all actives have a fitted effect of over 60% in size
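First, TGR (20 nM dispensed) and NADPH were mixed with compound. Second, a 15 min room-temperature incubation followed. Third, further NADPH and then DTNB were added to start the reaction. Finally, TNB absorbance was monitored kinetically.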
SARS PLpro yeast: blocks SARS-CoV papain-like protease in a yeast assay | Potency, µM (doses to about 32.9 µM), without a hit: at the highest dose activity, positive = growth rescue, most hits filed as activators | S. cerevisiae expressing SARS-CoV PLpro, growth rescue | hit rate 0.19% among 330,000 | AID 485353; calls by dose curve; also: 0% is about no effect; nearly all actives have a fitted effect of over 55% in size
* marks the source's active call; other numbers are inactive results; [ ] = dose if it differs, or a comment. The list is not random: actives were taken first. Their share in the collection is about 3.3%. Unless noted, calls follow the shape of the dose curve; as a rule, active = well fitted curve in the direction sought with a large enough effect; inconclusive = small, poorly fitted or top-dose-only effect, or another doubt; inactive = no such curve, though single readings can be large; an effect the other way counts as inactive or inconclusive. Potency is read from the fitted curve at half-maximal effect.

`Cn1c(-c2nonc2N)nc2ccccc21` gave NS1 inh 20%, TbPYK inhibitor -1%, RE007 growth inh 2%, LmPK inh 2%, Sm TGR block 9% and SARS PLpro yeast 10%.
For NS(=O)(=O)c1ccc(NC(=S)Nc2ccc(S(=O)(=O)N3CCCC3)cc2)cc1 the results were TbPYK inhibitor 1%, RE007 growth inh 36%, LmPK inh 9%, Sm TGR block 25µM* and SARS PLpro yeast 3%.
`COc1cccc(NC(=O)Cn2c(=O)n(Cc3ccc(C(=O)NCc4ccc5c(c4)OCO5)cc3)c(=O)c3ccccc32)c1` gave TbPYK inhibitor -2% and Sm TGR block 12%.
For CC(C)OC(=O)/C(=C/c1ccco1)c1ccccc1 the results were NS1 inh -4%, TbPYK inhibitor -2%, RE007 growth inh -15%, LmPK inh 2%, Sm TGR block 10µM* and SARS PLpro yeast 0%.
`CCc1ccccc1NC(=O)CSC1=C(C#N)C(c2ccc(O)c(OC)c2)C2=C(CCCC2=O)N1` (stereo unspecified) gave NS1 inh 8%[9.22 µM], TbPYK inhibitor -9%, RE007 growth inh -4%, LmPK inh -1%, Sm TGR block 40µM* and SARS PLpro yeast 3%.
Screening COCCn1c(-c2ccc(C)cc2)nc2c(c(=O)c3ccccc3n2C)c1=O returned TbPYK inhibitor 3% and RE007 growth inh -3%.
O=C(N/N=C/c1ccccc1)c1ccc(CN2C(=O)c3cccc4cccc2c34)cc1 was read as NS1 inh 16%, TbPYK inhibitor -11%, RE007 growth inh -6%, LmPK inh 1%, Sm TGR block -15% and SARS PLpro yeast 1%.
For O=[N+]([O-])c1ccc(O)c(/C=N/NC(=S)Nc2ccc(Cl)cc2Cl)c1 the results were NS1 inh -4%, TbPYK inhibitor 8%, RE007 growth inh 1%, LmPK inh 4%, Sm TGR block 8% and SARS PLpro yeast 9%.
O=C(Nc1ccccc1F)c1nc(S(=O)(=O)Cc2ccccc2F)ncc1Cl was read as TbPYK inhibitor 8% and Sm TGR block 2.8µM*.
`O[C@@H](c1cc([C@@]23C[C@H]4CC[C@@H]2C[C@H](C4)C3)nc2c(Cl)cc(Cl)cc12)C1CCCCN1` (stereo partly specified) gave NS1 inh -3%.
Screening COC(=O)c1sccc1NC(=O)Nc1cccc(OC)c1 returned NS1 inh -36%, TbPYK inhibitor -22%, RE007 growth inh 32µM*, LmPK inh -17%, Sm TGR block -21% and SARS PLpro yeast -11%.
Screening CCc1nnc(SCc2nc(-c3ccccc3)oc2C)c2cc3sccc3n12 returned TbPYK inhibitor 5% and Sm TGR block 4%.
For COC(=O)c1ccc(NC(=O)CC2C(=O)N(c3ccccc3)C(=O)N2Cc2ccco2)cc1 (stereo unspecified) the results were TbPYK inhibitor -14% and Sm TGR block inconclusive.
